Results from paper PMC5540273 (PLoS ONE, 2017).
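Also: KINOMEscan kinase panel screen.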

These compounds were tested on NEK2. Conditions: concentration: 1 μM,replicates: in singlicate; n = 1.
With `O=C(NCCNc1ccnc(NCc2ccc(F)cc2)n1)c1cc2ccccc2s1` [GSK1379944] the “%Inh” value was 4%.
`Cl.Cl.NC[C@H](CC1CCCCC1)NC(=O)c1cc(Br)c(-c2ccnc3[nH]ccc23)s1` [GSK1581427] was tested, and the “%Inh” value was 0%.
For `Cc1ccc2c(-c3ccncc3)c(-c3ccc(F)cc3)nn2c1.Cl` [GW461484], the “%Inh” value was 0%.
With `CC(C)N1C(=O)Cc2cc(Nc3ncc(C(F)(F)F)c(NCc4cccc(S(C)(=O)=O)c4)n3)ccc21` the “%Inh” value was 0%.
`CN(C)CC(O)COc1ccc(Nc2nccc(-c3cnn4nc(N5CCOCC5)ccc34)n2)cc1` (stereo not drawn) [GW767488] was tested, and the “%Inh” value was 14%.
With `COc1ccc(C[C@@H](CN)NC(=O)c2cc(Br)c(-c3ccnc4[nH]ccc34)s2)cc1.Cl.Cl` [GSK1389063] the “%Inh” value was 29%.
In the case of `C[C@@H](Oc1cc(-c2cnn(C3CCNCC3)c2)cnc1N)c1c(Cl)ccc(F)c1Cl`, the “%Inh” value is reported as 0%.
With `CCN(CC)CCCCNc1ncc2cc(-c3c(Cl)cccc3Cl)c(NC(=O)NC(C)(C)C)nc2n1` the “%Inh” value was 11%.
`C[C@H]1Oc2cc(cnc2N)-c2c(nn(C)c2C#N)CN(C)C(=O)c2ccc(F)cc21` was tested, and the “%Inh” value was 22%.
`CCN(CC)CCOc1ccc(Nc2ncc3cc(-c4c(Cl)cccc4Cl)c(=O)n(C)c3n2)cc1` [SB-601273] was tested, and the “%Inh” value was 99.5%.
With `Cl.Cl.NC[C@H](Cc1ccc(C(F)(F)F)cc1)NC(=O)c1cc(Br)c(-c2ccnc3[nH]ccc23)s1` [GSK1487252] the “%Inh” value was 0%.
For `C[C@@H]1CCN(C(=O)CC#N)C[C@@H]1N(C)c1ncnc2[nH]ccc12`, the “%Inh” value was 19%.
`Cc1n[nH]c2ccc(-c3cc(OC[C@@H](N)Cc4ccccc4)cnc3-c3ccoc3)cc12.O=C(O)C(F)(F)F.O=C(O)C(F)(F)F` [GSK507358] was tested, and the “%Inh” value was 0%.
`CN(C)CCOc1ccc(-c2cc(-c3c[nH]nc3-c3ccccn3)ccn2)cc1` [GW835314] was tested, and the “%Inh” value was 3%.
In the case of `CCn1c(-c2nonc2N)nc2c(C#CC(C)(C)O)nc(OCCN)cc21.Cl.Cl` [GSK902056], the “%Inh” value is reported as 13%.
In the case of `Nc1nc(Nc2ccccc2)cc(-c2ccc3c(N)n[nH]c3c2)n1` [GSK2225749], the “%Inh” value is reported as 14%.
In the case of `Cc1ccc(-n2nc(C(C)(C)C)cc2NC(=O)Nc2ccc(OCCN3CCOCC3)c3ccccc23)cc1` [GW839464], the “%Inh” value is reported as 0%.
For `Cc1cc(C(=O)Nc2ccc(Oc3ccc4nc(NC(=O)C5CC5)cn4n3)cc2)nn1-c1ccccc1`, the “%Inh” value was 10%.
In the case of `O=C(NCCCN1CCOC1=O)c1cnc(NCc2cc(Cl)ccc2Cl)nc1NC1CCCC1`, the “%Inh” value is reported as 7%.
In the case of `CC(C)Nc1cc(-c2ccc3c(N)n[nH]c3c2)nc(N)n1` [GSK2221681], the “%Inh” value is reported as 0%.
In the case of `CNC(=O)c1ccccc1Sc1ccc2c(/C=C/c3ccccn3)n[nH]c2c1`, the “%Inh” value is reported as 5%.
For `NC(=O)c1cc(-c2ccccc2)cc2c(C3CCNCC3)c[nH]c12` [GSK301362], the “%Inh” value was 10%.
For `Cl.Cl.Nc1nc(-c2ccc3c(N)n[nH]c3c2)cc(N2CCCC(NC(=O)c3ccccc3)C2)n1` (stereo not drawn) [GSK2286775], the “%Inh” value was 0%.
With `Cl.Oc1cc(-c2nc(-c3ccccc3)[nH]c2-c2ccncc2)ccc1Cl` [SB-386023] the “%Inh” value was 0%.
`Cc1cc2cn[nH]c2cc1-c1cccc2c(N)c(C(N)=O)nnc12` was tested, and the “%Inh” value was 12%.
In the case of `Cc1occc1-c1nc(N)c(OC[C@@H](N)Cc2c[nH]c3ccccc23)cc1-c1cc2c(C)n[nH]c2cn1` [GSK1660450], the “%Inh” value is reported as 6%.
`C=CC(=O)Nc1cc2c(Nc3ccc(F)c(Cl)c3)ncnc2cc1OCCCN1CCOCC1` [GW781483] was tested, and the “%Inh” value was 0%.
